Test results as given in PubChem BioAssay (Tox21).
Inconclusive results are not listed. Calls of active or inactive are those of the source. Unless noted, calls come from the whole dose curve.

Columns and labels:
[1] = qHTS assay to identify small molecule antagonists of the sonic hedgehog signaling (Shh) pathway (AID 1259369); note: nearly all actives have a fitted effect of over 45% in size; note: potency is the fitted concentration of half-maximal effect
Procedure, shortened: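 Stable Gli1-Luc reporter NIH/3T3 clone; quantitative HTS in stimulated mode with conditioned medium. Luminescence measured after 24hr compound treatment at 37 C.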

[2] = biological target: Estrogen receptor beta (Homo sapiens) (UniProt Q92731); assay: qHTS assay to identify small molecule agonists of the estrogen receptor beta (ER-beta) signaling pathway (AID 1259377; active = well fitted activation curve with a large enough effect in the signal ratio in the repeat runs, not every such curve was filed as active; the % refers to the signal ratio; note: potency is the fitted concentration of half-maximal effect)
Chain of Estrogen receptor beta (Homo sapiens) (Q92731 whole entry, looked up, the tested form may be a part): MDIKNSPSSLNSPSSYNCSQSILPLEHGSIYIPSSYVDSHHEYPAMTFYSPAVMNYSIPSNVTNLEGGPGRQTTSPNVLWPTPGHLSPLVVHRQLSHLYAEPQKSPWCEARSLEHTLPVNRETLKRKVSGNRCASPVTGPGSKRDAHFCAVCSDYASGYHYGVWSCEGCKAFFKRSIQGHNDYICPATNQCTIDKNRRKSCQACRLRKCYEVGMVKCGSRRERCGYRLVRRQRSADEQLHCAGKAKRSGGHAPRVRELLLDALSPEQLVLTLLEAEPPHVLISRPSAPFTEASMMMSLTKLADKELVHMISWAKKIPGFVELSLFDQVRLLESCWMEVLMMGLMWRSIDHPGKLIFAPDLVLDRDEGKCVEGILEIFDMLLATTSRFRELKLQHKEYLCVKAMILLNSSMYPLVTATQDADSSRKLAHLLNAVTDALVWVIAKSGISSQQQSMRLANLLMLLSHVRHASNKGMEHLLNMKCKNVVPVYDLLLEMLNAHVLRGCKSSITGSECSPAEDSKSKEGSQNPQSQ
Procedure, shortened: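 Agonist mode cell assay in GripTite HEK293T cells expressing an ER-beta fusion that drives beta-lactamase from an Upstream Activator Sequence; 16 hr compound exposure at 37C, then 2 h LiveBLAzer B/G FRET substrate at room temperature, fluorescence read-out.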

[3] = qHTS assay to identify small molecule agonists of the androgen receptor (AR) signaling pathway in the presence of an antagonist - cell viability counter screen (AID 1259379; active = well fitted curve in the direction sought with a large enough effect in the repeat runs; an effect the other way counts as inactive or inconclusive;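 note: MDA-kb2 human breast cancer cells carrying an MMTV luciferase reporter; series mostly up to about 92 µM; nearly all actives have a fitted effect of over 25% in size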)
Procedure, shortened: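 Nilutamide-containing (3.0uM final) MDA-kb2 cultures, 3,000 cells/well, were treated with compounds across 15 concentrations. After 16 hr at 37C with no CO2, cell viability was determined by CellTiter-Fluor fluorescence in the luciferase assay wells.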

[4] = biological target: Estrogen receptor (Homo sapiens) (UniProt P03372); assay: qHTS assay to identify small molecule agonists of the estrogen receptor alpha (ER-alpha) signaling pathway in the presence of an antagonist (AID 1259383); note: nearly all actives have a fitted effect of over 15% in size; note: potency is the fitted concentration of half-maximal effect; for activation: top concentration of the series differs between compounds
Chain of Estrogen receptor (Homo sapiens) (P03372 whole entry, looked up): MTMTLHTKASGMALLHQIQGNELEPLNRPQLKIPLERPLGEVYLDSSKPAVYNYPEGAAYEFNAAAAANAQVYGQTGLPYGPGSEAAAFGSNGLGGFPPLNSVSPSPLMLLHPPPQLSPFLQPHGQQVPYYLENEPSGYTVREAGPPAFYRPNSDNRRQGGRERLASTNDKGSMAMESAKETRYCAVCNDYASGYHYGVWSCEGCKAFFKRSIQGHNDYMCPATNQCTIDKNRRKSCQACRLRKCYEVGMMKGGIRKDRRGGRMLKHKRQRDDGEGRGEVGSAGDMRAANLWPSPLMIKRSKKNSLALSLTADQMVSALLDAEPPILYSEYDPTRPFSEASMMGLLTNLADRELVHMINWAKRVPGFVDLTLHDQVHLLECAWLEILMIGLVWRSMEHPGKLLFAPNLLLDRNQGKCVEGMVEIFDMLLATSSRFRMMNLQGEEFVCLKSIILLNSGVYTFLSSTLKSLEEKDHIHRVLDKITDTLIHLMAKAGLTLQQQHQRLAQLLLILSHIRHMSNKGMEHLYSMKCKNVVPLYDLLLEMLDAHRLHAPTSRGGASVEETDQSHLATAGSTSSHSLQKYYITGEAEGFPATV
Procedure, shortened: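 Readout was ERE-driven luciferase luminescence in VM7Luc4E2 cells, which express full-length ER-alpha endogenously. Compounds were tested at 15 concentrations for 22hr alongside 10.0nM ICI-182,780 (final concentration).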

[5] = qHTS assay to identify small molecule agonists or antagonists of the thyroid stimulating hormone receptor (TSHR) signaling pathway - wild type cell line counter screen (AID 1259384)
Procedure, shortened: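 Counter screen in untransfected Hek293: compounds (15-point titration, triplicate) plus phosphodiesterase inhibitor Ro20-1724 added after 18 h plating; 30 min RT. Intracellular cAMP via competitive d2/cryptate immunoassay, 1 h incubation.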

[6] = qHTS assay to identify small molecule agonists of the estrogen receptor alpha (ER-alpha) signaling pathway in the presence of an antagonist - cell viability counter screen (AID 1259386; active = well fitted curve in the direction sought with a large enough effect in the repeat runs; an effect the other way counts as inactive or inconclusive;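 note: series mostly up to about 92 µM; cells exposed to compounds for 22 h at 37 °C before the viability read; nearly all actives have a fitted effect of over 30% in size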)
Procedure, shortened: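 In this counter screen, compound effects on VM7Luc4E2 viability were tested in the presence of the antagonist ICI-182,780 at 10.0nM final. Compounds were dosed at 15 concentrations, exposure lasted 22hr, and the CellTiter-Fluor signal was read.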

[7] = biological target: Progesterone receptor (Homo sapiens) (UniProt P06401); assay: qHTS assay to identify small molecule antagonists of the progesterone receptor (PR) signaling pathway (AID 1346795; active = well fitted inhibition curve with a large enough effect in the signal ratio in the repeat runs, not every such curve was filed as active; the % refers to the signal ratio; note: potency is the fitted concentration of half-maximal effect)
Chain of Progesterone receptor (Homo sapiens) (P06401 whole entry, looked up): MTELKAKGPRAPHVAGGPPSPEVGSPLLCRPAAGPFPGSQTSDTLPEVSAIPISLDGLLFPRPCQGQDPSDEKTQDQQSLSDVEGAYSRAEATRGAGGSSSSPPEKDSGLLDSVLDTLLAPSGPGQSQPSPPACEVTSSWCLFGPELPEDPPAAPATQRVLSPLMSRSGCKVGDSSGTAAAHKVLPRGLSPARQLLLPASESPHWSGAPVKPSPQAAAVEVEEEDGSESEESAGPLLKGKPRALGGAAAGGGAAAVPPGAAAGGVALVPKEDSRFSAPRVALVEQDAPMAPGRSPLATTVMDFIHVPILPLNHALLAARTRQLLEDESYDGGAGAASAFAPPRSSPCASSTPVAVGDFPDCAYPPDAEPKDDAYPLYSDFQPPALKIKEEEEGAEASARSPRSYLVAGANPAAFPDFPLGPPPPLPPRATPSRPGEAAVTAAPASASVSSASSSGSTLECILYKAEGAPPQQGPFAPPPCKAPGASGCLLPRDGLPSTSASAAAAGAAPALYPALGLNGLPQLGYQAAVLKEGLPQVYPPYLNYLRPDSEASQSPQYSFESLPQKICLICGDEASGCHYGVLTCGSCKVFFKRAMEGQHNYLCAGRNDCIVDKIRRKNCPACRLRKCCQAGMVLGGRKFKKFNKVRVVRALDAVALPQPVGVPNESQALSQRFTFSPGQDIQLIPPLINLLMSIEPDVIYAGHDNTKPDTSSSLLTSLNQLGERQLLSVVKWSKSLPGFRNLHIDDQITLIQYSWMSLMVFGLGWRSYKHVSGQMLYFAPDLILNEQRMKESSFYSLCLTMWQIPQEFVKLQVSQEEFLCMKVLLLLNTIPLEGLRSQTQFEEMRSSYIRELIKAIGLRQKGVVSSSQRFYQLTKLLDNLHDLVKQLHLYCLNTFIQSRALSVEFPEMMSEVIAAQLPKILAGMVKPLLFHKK
Procedure, shortened: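 Antagonist mode: compounds tested against 1 nM (final) promegestone stimulation in HEK293T cells expressing PR-UAS-bla reporter, 16 hr at 37C, 5% CO2; beta-lactamase activity detected via B/G FRET substrate after 2 hr at room temperature.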

[8] = qHTS assay to identify small molecule antagonists of the TGF-beta/Smad signaling pathway - cell viability counter screen (AID 1346824; active = well fitted curve in the direction sought with a large enough effect in the repeat runs; an effect the other way counts as inactive or inconclusive; note: nearly all actives have a fitted effect of over 50% in size)
Procedure, shortened: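 Cytotoxicity counter-screen run in the same wells as the beta-lactamase Smad reporter read: CellTiter-Glo luminescence after 30 min at room temperature. HEK 293T SBE-bla cells had 5 hr compound exposure at 37 C with TGF-beta1 (0.25 ng/mL stock).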

[9] = qHTS assay to identify small molecule agonists of the TGF-beta/Smad signaling pathway - cell viability counter screen (AID 1346829; active = well fitted curve in the direction sought with a large enough effect in the repeat runs; an effect the other way counts as inactive or inconclusive; note: top concentration of the series differs between compounds; nearly all actives have a fitted effect of over 45% in size)
Procedure, shortened: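 Tox21 qHTS format: SBE-bla HEK 293T cells treated with DMSO-dissolved compounds for 5 hr; CellTiter-Glo luminescence after 30 min at room temperature.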

[10] = qHTS assay to identify small molecule agonists of the TGF-beta/Smad signaling pathway (AID 1346859; active = well fitted activation curve with a large enough effect in the signal ratio in the repeat runs, not every such curve was filed as active; the % refers to the signal ratio; note: series mostly up to about 77 µM)
Procedure, shortened: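 Reporter line: HEK 293T with stably integrated SBE-controlled beta-lactamase. Compound exposure lasts 5 hr at 37 C and 5% CO2; substrate loading follows for 2 hr at room temperature, with emission read at 460 and 530 nm.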

[11] = biological target: Thyrotropin-releasing hormone receptor (Homo sapiens) (UniProt P34981); assay: qHTS assay to identify small molecule antagonists of the thyrotropin-releasing hormone receptor (TRHR) signaling pathway (AID 1346877; active = well fitted inhibition curve with a large enough effect in the repeat runs, not every such curve was filed as active; note: series mostly up to about 51 µM)
Chain of Thyrotropin-releasing hormone receptor (Homo sapiens) (P34981 whole entry, looked up): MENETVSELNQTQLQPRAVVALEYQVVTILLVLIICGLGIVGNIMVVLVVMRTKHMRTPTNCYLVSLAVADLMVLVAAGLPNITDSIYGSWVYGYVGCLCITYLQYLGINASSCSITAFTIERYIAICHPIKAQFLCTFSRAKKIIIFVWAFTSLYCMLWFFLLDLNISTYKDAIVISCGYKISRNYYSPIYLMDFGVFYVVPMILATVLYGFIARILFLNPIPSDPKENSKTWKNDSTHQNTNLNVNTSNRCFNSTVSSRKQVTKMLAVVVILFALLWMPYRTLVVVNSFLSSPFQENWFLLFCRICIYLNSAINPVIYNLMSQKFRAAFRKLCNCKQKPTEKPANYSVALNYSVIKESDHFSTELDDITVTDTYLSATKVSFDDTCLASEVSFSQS
Procedure, shortened: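 Kinetic fluorescence (3 min, 1 s resolution) following stimulation with TRH at 1 nM final; HEK293 cells bearing human TRHR; 5 min compound preincubation at RT; concentration-response over 15 points, triplicates.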

[12] = biological target: Thyrotropin-releasing hormone receptor (Homo sapiens) (UniProt P34981); assay: qHTS assay to identify small molecule agonists of the thyrotropin-releasing hormone receptor (TRHR) signaling pathway (AID 1346891);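 note: HEK293 cells expressing TRHR with calcium dye readout; series mostly up to about 58 µM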
Procedure, shortened: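 Cells: TRHR-Hek293, seeded and incubated 18 h. Dye loading: 2 h at 37 °C. Compound added from DMSO stock by pin tool. Read-out: kinetic calcium fluorescence over 3 min.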

[13] = biological target: Androgen receptor (Homo sapiens) (UniProt P10275); assay: qHTS assay to identify small molecule agonists of the androgen receptor (AR) signaling pathway in the presence of an antagonist (AID 1259381); note: nearly all actives have a fitted effect of over 15% in size
Chain of Androgen receptor (Homo sapiens) (P10275 whole entry, looked up): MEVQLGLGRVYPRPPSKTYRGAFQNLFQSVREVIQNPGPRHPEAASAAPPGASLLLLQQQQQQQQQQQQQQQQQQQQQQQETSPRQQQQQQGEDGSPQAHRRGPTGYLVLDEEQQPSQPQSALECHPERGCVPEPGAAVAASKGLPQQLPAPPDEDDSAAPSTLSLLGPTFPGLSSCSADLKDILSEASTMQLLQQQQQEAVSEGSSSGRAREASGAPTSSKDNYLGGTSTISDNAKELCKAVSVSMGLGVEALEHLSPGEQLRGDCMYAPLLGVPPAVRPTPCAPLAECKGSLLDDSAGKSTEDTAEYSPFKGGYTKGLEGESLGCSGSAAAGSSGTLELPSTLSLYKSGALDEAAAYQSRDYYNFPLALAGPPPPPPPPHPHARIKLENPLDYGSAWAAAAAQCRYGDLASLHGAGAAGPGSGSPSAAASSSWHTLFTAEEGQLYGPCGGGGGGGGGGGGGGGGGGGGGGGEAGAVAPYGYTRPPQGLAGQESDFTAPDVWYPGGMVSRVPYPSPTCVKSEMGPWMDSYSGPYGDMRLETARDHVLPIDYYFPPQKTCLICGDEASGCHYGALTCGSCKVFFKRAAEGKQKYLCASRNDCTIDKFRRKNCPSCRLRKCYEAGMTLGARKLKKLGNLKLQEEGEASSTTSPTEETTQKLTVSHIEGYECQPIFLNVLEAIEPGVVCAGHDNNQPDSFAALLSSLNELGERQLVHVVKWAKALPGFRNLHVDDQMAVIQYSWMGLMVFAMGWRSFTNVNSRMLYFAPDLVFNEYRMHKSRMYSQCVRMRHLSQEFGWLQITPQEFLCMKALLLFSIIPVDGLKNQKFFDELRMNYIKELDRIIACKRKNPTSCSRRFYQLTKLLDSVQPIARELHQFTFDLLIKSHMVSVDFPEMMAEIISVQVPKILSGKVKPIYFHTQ
Procedure, shortened: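 Reporter-gene luminescence from MDA-kb2 cells exposed 16hr at 37C (0% CO2) to 15-point compound titrations with 3.0uM final nilutamide as AR antagonist.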

[14] = biological target: Thyrotropin receptor (Homo sapiens) (UniProt P16473); assay: qHTS assay to identify small molecule antagonists of the thyroid stimulating hormone receptor (TSHR) signaling pathway (AID 1259385); note: nearly all actives have a fitted effect of over 20% in size
Chain of Thyrotropin receptor (Homo sapiens) (P16473 whole entry, looked up): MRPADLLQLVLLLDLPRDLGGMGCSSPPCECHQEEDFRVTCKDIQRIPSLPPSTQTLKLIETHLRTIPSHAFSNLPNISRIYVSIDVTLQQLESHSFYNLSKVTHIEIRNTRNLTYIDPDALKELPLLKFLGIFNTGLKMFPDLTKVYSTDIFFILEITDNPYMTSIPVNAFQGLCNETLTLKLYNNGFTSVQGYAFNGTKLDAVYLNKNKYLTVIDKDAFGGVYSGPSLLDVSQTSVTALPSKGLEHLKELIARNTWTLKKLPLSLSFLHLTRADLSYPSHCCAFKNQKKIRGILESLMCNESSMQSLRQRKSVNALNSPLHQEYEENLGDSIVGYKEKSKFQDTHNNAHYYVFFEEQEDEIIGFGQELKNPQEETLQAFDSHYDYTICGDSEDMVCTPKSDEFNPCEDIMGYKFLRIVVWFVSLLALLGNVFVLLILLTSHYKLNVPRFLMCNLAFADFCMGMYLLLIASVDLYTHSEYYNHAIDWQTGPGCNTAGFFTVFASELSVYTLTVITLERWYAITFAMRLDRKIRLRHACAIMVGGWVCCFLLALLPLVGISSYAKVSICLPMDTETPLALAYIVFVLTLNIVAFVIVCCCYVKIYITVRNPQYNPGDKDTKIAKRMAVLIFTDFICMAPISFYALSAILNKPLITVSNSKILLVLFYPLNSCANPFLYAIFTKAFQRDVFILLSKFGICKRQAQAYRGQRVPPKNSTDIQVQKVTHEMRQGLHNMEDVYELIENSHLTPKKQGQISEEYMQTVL
Procedure, shortened: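 Antagonist mode: compound-treated TSHR-expressing HEK293 cells were stimulated with 1.5 ng/mL TSH (final) in presence of Ro20-1724 for 30 min at RT. HTRF cAMP detection after 1 h; each compound tested at 15 concentrations, triplicate.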

[15] = biological target: Progesterone receptor (Homo sapiens) (UniProt P06401); assay: qHTS assay to identify small molecule agonists of the progesterone receptor (PR) signaling pathway (AID 1346784); note: nearly all actives have a fitted effect of over 30% in size
Procedure, shortened: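 Cells (PR-UAS-bla HEK 293T, GripTite) were plated in assay medium containing 2% charcoal-stripped FBS and incubated 6 hr. Test compounds in DMSO were added for 16 hr at 37C. FRET substrate was then loaded for 2 hr at room temperature before fluorescence reading.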

[16] = qHTS assay to identify small molecule agonists of the progesterone receptor (PR) signaling pathway - cell viability counter screen (AID 1346799); note: nearly all actives have a fitted effect of over 45% in size
Procedure, shortened: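 Cells (PR-UAS-bla HEK293T) are plated at 3,000/well in 2% charcoal-stripped FBS medium, rested 6 hr, dosed and incubated 16 hr at 37C. CellTiter-Glo is then added and luminescence measured after 30 min at room temperature.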

[17] = qHTS assay to identify small molecule antagonists of the estrogen receptor beta (ER-beta) signaling pathway - cell viability counter screen (AID 1259382; active = well fitted curve in the direction sought with a large enough effect in the repeat runs; an effect the other way counts as inactive or inconclusive;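 note: HEK293T cells carrying ER-beta-UAS-bla reporter stimulated with estradiol; series mostly up to about 92 µM; nearly all actives have a fitted effect of over 55% in size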)
Procedure, shortened: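 Viability is scored by CellTiter-Glo luminescence (30 min, room temperature) in ER-beta-UAS-bla HEK293T wells already read for reporter fluorescence. Compound exposure lasts 16 hr at 37C alongside 1nM 17-beta-estradiol in charcoal-stripped serum medium.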

[18] = qHTS assay to identify small molecule antagonists of the progesterone receptor (PR) signaling pathway - cell viability counter screen (AID 1346798; active = well fitted curve in the direction sought with a large enough effect in the repeat runs; an effect the other way counts as inactive or inconclusive; note: series mostly up to about 92 µM; nearly all actives have a fitted effect of over 50% in size)
Procedure, shortened: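 Counter screen for cytotoxicity: viability of PR-UAS-bla HEK293T cells was measured with CellTiter-Glo luminescence following 16 hr compound exposure in the presence of R5020.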

[19] = qHTS assay to identify small molecule agonists of the estrogen receptor beta (ER-beta) signaling pathway - cell viability counter screen (AID 1259380; active = well fitted curve in the direction sought with a large enough effect in the repeat runs; an effect the other way counts as inactive or inconclusive; note: nearly all actives have a fitted effect of over 30% in size)
Procedure, shortened: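 Steps: plate ER-beta-UAS-bla HEK293T cells, rest 6 hr; add compounds in DMSO; incubate 16 hr at 37C, 5% CO2; add FRET substrate 2 hr; add CellTiter-Glo, wait 30 min at room temperature; read luminescence.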

[20] = biological target: Estrogen receptor beta (Homo sapiens) (UniProt Q92731); assay: qHTS assay to identify small molecule antagonists of the estrogen receptor beta (ER-beta) signaling pathway (AID 1259378; active = well fitted inhibition curve with a large enough effect in the signal ratio in the repeat runs, not every such curve was filed as active; the % refers to the signal ratio)
Procedure, shortened: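 Antagonist mode: compounds added to beta-lactamase reporter HEK293T ER-beta-UAS cells stimulated with E2 (1nM final), 16 hr at 37C. LiveBLAzer B/G FRET substrate, 2 hours room temperature, fluorescence read-out.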
% is set by controls: 0 for no effect and ±100 for the full control effect.

Oc1ccc(Sc2ccc(O)cc2)cc1
inactive: Potency [3] | Potency [5] | Potency [6] | Potency [8] | Potency [9] | outcome [10] | outcome [11] | Potency [12]
active: Potency [1] 20.3 µM | Potency [2] 6.42 µM | Potency [4] 14.4 µM | Potency [7] 18.1 µM

CCCCCCCC/C=C\CCCCCCCC(N)=O
inactive: Potency [1] | Potency [2] | Potency [3] | Potency [13] | Potency [5] | Potency [14] | Potency [6] | outcome [15] | Potency [16] | Potency [8] | Potency [9] | outcome [10] | outcome [11] | Potency [12]

CC(C)(C)c1ccc(S)cc1
inactive: Potency [1] | Potency [2] | Potency [3] | Potency [17] | Potency [4] | Potency [5] | Potency [14] | Potency [6] | outcome [15] | Potency [7] | Potency [18] | Potency [16] | Potency [8] | Potency [9] | outcome [10] | outcome [11] | Potency [12]

CC[C@@H]1C[C@H](N(Cc2cc(C(F)(F)F)cc(C(F)(F)F)c2)C(C)=O)c2cc(C(F)(F)F)ccc2N1C(=O)OC(C)C
inactive: Potency [2] | Potency [3] | Potency [19] | Potency [17] | Potency [4] | Potency [6] | outcome [15] | Potency [7] | Potency [16] | Potency [8] | Potency [9] | outcome [10] | outcome [11] | Potency [12]
active: Potency [1] 9.69 µM

O=C(CCN1CCN2CCCC2C1)N1c2ccccc2Sc2ccc(Cl)cc21 (stereo not given)
inactive: activity change, negative = inhibition [1] -18.5% [at 19 µM] | activation [2] -2.5% [at 19 µM] | activity change, negative = cytotoxicity [3] -7.38% [at 19 µM] | activity change, negative = cytotoxicity [19] -14.2% [at 19 µM] | activation [13] -1.48% [at 19 µM] | activity change, negative = cytotoxicity [17] -9.75% [at 19 µM] | activation [4] -1.43% [at 19 µM] | cAMP activity change [5] -1.23% [at 18.9 µM, stronger effect = higher value] | activation [15] -2.53% [at 19 µM] | activity change, negative = inhibition [7] -10.4% [at 18.9 µM] | activity change, negative = cytotoxicity [18] -27.7% [at 18.9 µM] | activity change, negative = cytotoxicity [16] -27.9% [at 19 µM] | viability change, negative = cytotoxic [8] 0.3% [at 15.8 µM] | activity change, negative = cytotoxicity [9] -3.72% [at 15.8 µM] | activation [10] -2.07% [at 15.8 µM]

CCCCCc1ccc(N)cc1
inactive: Potency [1] | Potency [2] | Potency [20] | Potency [17] | Potency [4] | Potency [14] | Potency [6] | Potency [7] | Potency [18] | Potency [16] | Potency [8] | Potency [9] | outcome [10] | outcome [11] | Potency [12]

CCCCCCCCCC=O
inactive: Potency [1] | Potency [2] | Potency [3] | Potency [4] | Potency [14] | Potency [6] | outcome [15] | Potency [7] | Potency [18] | Potency [16] | Potency [8] | Potency [9] | outcome [11] | Potency [12]

O=S1(=O)c2cccc3cccc(c23)N1CCCN1CCN(c2ccc(F)cc2)CC1
active: Potency [7] 18.8 µM
inactive: Potency [1] | Potency [2] | Potency [17] | Potency [4] | Potency [14] | Potency [6] | outcome [15] | Potency [8] | Potency [9] | outcome [10] | outcome [11] | Potency [12]

c1ccc(CNCc2ccccc2)cc1
inactive: Potency [1] | Potency [2] | Potency [19] | Potency [17] | Potency [4] | Potency [5] | Potency [14] | Potency [6] | outcome [15] | Potency [7] | Potency [18] | Potency [16] | Potency [8] | Potency [9] | outcome [10]
